Measurements from PubChem BioAssay (NCATS).
Inconclusive results are not listed. Entries that show only a call come without a potency. Unmarked numbers belong to inactive results. Activity calls are given as the source filed them. Calls come from the whole dose curve; as a rule, active = well fitted curve in the direction sought with a large enough effect; inconclusive = small, poorly fitted or top-dose-only effect, or another doubt; inactive = no such curve, though single readings can be large; an effect the other way counts as inactive or inconclusive.

Tests used:
[1] = molecular target: Aldehyde dehydrogenase, mitochondrial (Homo sapiens) (UniProt P05091); experiment: qHTS for Inhibitors of the Aldehyde Dehydrogenase Family (ALDH2) Primary screen (AID 2061308); note: nearly all actives have a fitted effect of over 55% in size; note: potency is the fitted concentration of half-maximal effect
[2] = molecular target: Retinaldehyde dehydrogenase 3 (Homo sapiens) (UniProt P47895); experiment: qHTS for Inhibitors of the Aldehyde Dehydrogenase Family (ALDH1A3) Validation screen (AID 2061312); note: nearly all actives have a fitted effect of over 45% in size; note: potency is the fitted concentration of half-maximal effect
[3] = molecular target: Retinaldehyde dehydrogenase 3 (Homo sapiens) (UniProt P47895); experiment: qHTS for Inhibitors of the Aldehyde Dehydrogenase Family (ALDH1A3) Primary screen (AID 2061315)
[4] = molecular target: Retinaldehyde dehydrogenase 3 (Homo sapiens) (UniProt P47895); experiment: qHTS for Inhibitors of the Aldehyde Dehydrogenase Family (ALDH1A3) Confirmatory screens (AID 2061311); note: nearly all actives have a fitted effect of over 60% in size; note: potency is the fitted concentration of half-maximal effect
[5] = molecular target: Aldehyde dehydrogenase 1A1 (Homo sapiens) (UniProt P00352); experiment: qHTS for Inhibitors of the Aldehyde Dehydrogenase Family (ALDH1A1) Confirmatory screens (AID 2061316); note: nearly all actives have a fitted effect of over 65% in size; note: potency is the fitted concentration of half-maximal effect
[6] = BET inhibitor-based combinations targeting novel dependencies in MECOM-rearranged (r) AML: SET-2 cell line (AID 2202231); conditions: SET-2 AML cells viability, CellTiter-Glo luminescence, 48 h; viability: hits give low values, series mostly up to about 46 µM; note: nearly all actives have a fitted effect of over 35% in size
In short: (§1)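 Readout: CellTiter-Glo luminescence. Exposure: 48 h, 11 concentrations, 500 cells/well. Metric: AUC and within-line Z-AUC after DMSO/empty-well normalization.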

[7] = BET inhibitor-based combinations targeting novel dependencies in MECOM-rearranged (r) AML: OCI-AML3 cell line (AID 2202232); conditions: Potency: OCI-AML3 viability; note: series mostly up to about 46 µM; nearly all actives have a fitted effect of over 35% in size
In short: as §1

[8] = BET inhibitor-based combinations targeting novel dependencies in MECOM-rearranged (r) AML: MV-4-11 cell line (AID 2202233); note: nearly all actives have a fitted effect of over 45% in size
In short: (§2)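 Seeding density was 500 cells/well, and drug exposure lasted 48 hr under standard culture conditions. Read-out used CellTiter-Glo reagent with a 15 min room-temperature incubation before luminescence measurement; AUC and Z-AUC summarize the normalized responses.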

[9] = BET inhibitor-based combinations targeting novel dependencies in MECOM-rearranged (r) AML: HNT-34 cell line (AID 2202234); note: nearly all actives have a fitted effect of over 35% in size
In short: as §2

[10] = BET inhibitor-based combinations targeting novel dependencies in MECOM-rearranged (r) AML: UCSD-AML1 cell line (AID 2202235); note: series mostly up to about 46 µM; nearly all actives have a fitted effect of over 40% in size
In short: as §2

[11] = BET inhibitor-based combinations targeting novel dependencies in MECOM-rearranged (r) AML: AML-191 cell line (AID 2202236; note: nearly all actives have a fitted effect of over 35% in size)
In short: as §1

Structure (SMILES): O=C(c1ccccc1)c1ccc2nc(NC(=O)c3csc(C4CCN(c5ncnc6ccsc56)CC4)n3)[nH]c2c1
- Potency [1]: inactive
- Potency [2]: inactive
- Potency [3]: inactive

Structure (SMILES): C[C@H]1[C@H](C)C[C@@H](C(=O)O)C2CC[C@]3(C)C(=CC[C@@H]4[C@@]5(C)CC[C@H](O)C(C)(C)[C@@H]5CC[C@]43C)[C@@H]21 (stereo partly drawn)
- Potency [1]: inactive
- Potency [2]: inactive
- Potency [3]: inactive

Structure (SMILES): Cc1cc(C)nc(NC(=S)N2CCN(c3cccc4[nH]ccc34)CC2)c1
- Potency [1]: inactive
- Potency [4]: 7.12 µM (active)
- Potency [3]: inactive
- Potency [5]: 8.96 µM (active)

Structure (SMILES): COc1cc(N(C)CCN(C)C)c(N)cc1Nc1nccc(-c2cn(C)c3ccccc23)n1
- Potency [1]: inactive
- Potency [2]: inactive
- Potency [3]: inactive

Structure (SMILES): Cc1ccc(S(=O)(=O)Nc2ccc(NS(=O)(=O)c3ccc(C)cc3)c3ncccc23)cc1
- Potency [1]: inactive
- Potency [4]: 15.9 µM (active)
- Potency [3]: inactive
- Potency [5]: inactive

Structure (SMILES): NC(=O)C1CCN(c2nc(-c3ccccc3-c3ccccc3)cs2)CC1
- Potency [1]: inactive
- Potency [4]: 2.83 µM (active)
- Potency [5]: 3.18 µM (active)

Structure (SMILES): NNc1ccc(NC(=O)c2cccs2)cn1
- Potency [1]: inactive
- Potency [4]: 11.3 µM (active)
- Potency [3]: inactive

Structure (SMILES): CNC1CN(c2ccc3c(=O)c(C(=O)O)cn(-c4nccs4)c3n2)CC1OC (stereo not drawn)
- activity change, negative = inhibition [1]: 2.97% [at 11.2 µM]
- activity change, negative = inhibition [2]: -0.123% [at 20.1 µM]
- activity change, negative = inhibition [3]: -3.75% [at 11.2 µM]

Structure (SMILES): Cc1cc(C)nc(NCc2ccc(O)c3ncccc23)c1
- Potency [1]: 11.2 µM (active)
- Potency [4]: 5.04 µM (active)
- Potency [5]: 11.3 µM (active)

Structure (SMILES): CC1(C)N=C(Nc2nc3ccccc3o2)NC2=C1C(=O)CCC2
- Potency [1]: inactive
- Potency [4]: inactive
- Potency [3]: inactive

Structure (SMILES): O=C(NCCCN1CCNCC1)c1cccc(-c2cc(O)c3ncccc3c2)c1
- Potency [1]: inactive
- Potency [4]: 10.1 µM (active)
- Potency [3]: inactive
- Potency [5]: inactive

Structure (SMILES): COCCOc1cnc2ccn([C@H](C)c3nnc4c(F)cc(-c5cnn(C)c5)cn34)c(=O)c2c1
- Potency [1]: inactive
- Potency [4]: 12.7 µM (active)
- Potency [3]: inactive
- Potency [5]: 25.2 µM (active)
- viability [6]: 70.9%
- Potency [7]: inactive
- Potency [8]: inactive
- Potency [9]: inactive
- Potency [10]: inactive
- Potency [11]: inactive

Structure (SMILES): C[C@@H](CN1CCC(n2c(=O)[nH]c3cc(Cl)ccc32)CC1)NC(=O)c1ccc2ccccc2c1
- Potency [1]: inactive
- Potency [2]: inactive
- Potency [3]: inactive

Structure (SMILES): CCC(=C(c1ccc(OCCN2CCCC2)cc1)c1ccc(OCCN2CCCC2)cc1)c1ccccc1
- Potency [1]: inactive
- Potency [2]: inactive
- Potency [3]: inactive

Structure (SMILES): O=C1Cc2c([nH]c3ccc(Br)cc23)-c2ncccc2N1
- Potency [1]: inactive
- Potency [2]: inactive
- Potency [3]: inactive

Structure (SMILES): CC(NC(=O)Cc1cc(F)cc(F)c1)C(=O)NC1C(=O)N(C)c2ccccc2-c2ccccc21 (stereo not drawn)
- Potency [1]: inactive
- Potency [2]: inactive
- Potency [3]: inactive

Structure (SMILES): COc1cccc(CNc2ccc(S(=O)(=O)Nc3cccc4ccncc34)cc2)c1O
- Potency [1]: inactive
- Potency [4]: 22.5 µM (active)
- Potency [3]: inactive
- Potency [5]: inactive

Structure (SMILES): Cc1cc(C)nc(NC(=S)N2CCN(c3ccc4nonc4c3)CC2)c1
- Potency [1]: inactive
- Potency [4]: 15.9 µM (active)
- Potency [3]: inactive
- Potency [5]: 11.3 µM (active)

Structure (SMILES): CC(=O)Nc1nc2c(Oc3cc(-c4ccc(C(F)(F)F)cc4)ncn3)cccc2s1
- Potency [1]: inactive
- Potency [2]: inactive
- Potency [3]: inactive

Structure (SMILES): CNC(=O)C1=C(C)NC(Nc2nc3ccccc3o2)=NC1c1[nH]ncc1Cl (stereo not drawn)
- Potency [1]: inactive
- Potency [4]: inactive
- Potency [3]: inactive

Structure (SMILES): Cc1ccnc(NC(=S)N2CCN(c3ccc4ccccc4n3)CC2)c1
- Potency [1]: 2.82 µM (active)
- Potency [4]: 11.3 µM (active)
- Potency [5]: 3.18 µM (active)

Structure (SMILES): Cc1cnc(-c2ccccc2N(C)C)nc1NCc1ccc(-c2cccnc2)cc1
- Potency [1]: inactive
- Potency [4]: 3.55 µM (active)
- Potency [3]: inactive
- Potency [5]: 14.2 µM (active)

Structure (SMILES): COc1cc2nc(N3CCC(N4CCCCC4)CC3)nc(NC3CCCCCC3)c2cc1OC
- Potency [1]: inactive
- Potency [2]: inactive
- Potency [3]: inactive

Structure (SMILES): CCc1cnn2c(NCc3ccc[n+]([O-])c3)cc(N3CCCCC3CCO)nc12 (stereo not drawn)
- Potency [1]: inactive
- Potency [2]: inactive
- Potency [3]: inactive

Structure (SMILES): COc1ccc2nc(-c3cc(OC)c(OC)c(OC)c3)cc(C(=O)NCC(=O)Nc3ccc(C(C)=O)cc3)c2c1
- Potency [1]: inactive
- Potency [2]: inactive
- Potency [3]: inactive

Structure (SMILES): CN(C)CC(=O)Nc1ccc2[nH]c(=O)c3ccccc3c2c1
- Potency [1]: inactive
- Potency [2]: inactive
- Potency [3]: inactive

Structure (SMILES): CCc1ccccc1OC[C@@H](O)CN[C@H]1CCCc2ccccc21
- Potency [1]: inactive
- Potency [2]: inactive
- Potency [3]: inactive

Structure (SMILES): CC(C)(C)CC(C)(C)c1ccc(OCCOCC[N+](C)(C)Cc2ccccc2)cc1
- Potency [1]: inactive
- Potency [2]: inactive
- Potency [3]: inactive

Structure (SMILES): N#Cc1ccc(COc2ccc(-c3cccc4nc(NC(=O)C5CC5)nn34)cc2)cn1
- Potency [1]: inactive
- Potency [2]: inactive
- Potency [3]: inactive

Structure (SMILES): COc1ccc(NC(=O)Nc2ccc(-c3nc4ccccc4[nH]3)cc2)cc1OC
- Potency [1]: inactive
- Potency [4]: inactive
- Potency [3]: inactive

Structure (SMILES): N#Cc1ccc2[nH]c(O)c(-c3ccc(CN4CCOCC4)cn3)c2c1
- Potency [1]: inactive
- Potency [2]: 10 µM (active)

Structure (SMILES): CCCSc1nc(N[C@@H]2C[C@H]2c2ccc(F)c(F)c2)c2nnn([C@@H]3C[C@H](OCCO)[C@@H](O)[C@H]3O)c2n1
- Potency [1]: inactive
- Potency [2]: inactive
- Potency [3]: inactive
